Activity calls are given as the source filed them. Unless noted, no rule for the calls is given here.
Legend:
[1] = tested on: Wnt5a (protein binding on small-molecule microarray); experiment: Wnt5a binders on small-molecule microarray, primary screen, biophysical, 635/667 nm fluorescence (AID 1142); details: 635 nm fluorescence, higher = more signal;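 also: fluorescence read at 667 nm with signal to noise per printed feature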
[2] = cell viability in Huh7 cells, primary screen, cytotoxicity control for HCV replication inhibitor project, CellTiter-Glo luminescence, basal, 48 h (AID 1143); details: Huh7 HCV replicon, higher = more signal, called active from +8 up or from −8 down;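 also: Huh7 hepatoma cells carrying a hepatitis C replication reporter with no stimulus; test concentration not given here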
[3] = P. aeruginosa biofilm formation inhibitors, primary screen, PAO1 strain, BacTiter-Glo luminescence, LB-PBS (AID 1144); details: 12 h, higher = more signal
[4] = CREB reporter modulators without forskolin, primary screen, cell-based, PC12, CRE-LacZ reporter, unstimulated (AID 1145); details: no forskolin, luminescence, 4.5 h, higher = more signal, called active from +8 up or from −8 down
[5] = CREB reporter modulators under forskolin, primary screen, cell-based, PC12, CRE-LacZ reporter, forskolin-stimulated (AID 1146); details: luminescence, 4.5 h, higher = more signal, called active from +8 up or from −8 down;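 also: PC12 cells with 6xCRE LacZ reporter stimulated by forskolin 10 µM; beta-galactosidase reporter signal reflecting CREB driven transcription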
[6] = molecular target: Streptavidin (Streptomyces avidinii) (UniProt P22629); experiment: streptavidin binders on small-molecule microarray, primary screen, artefact control for SMM compound annotation, biophysical, 635/667 nm fluorescence (AID 1147); details: streptavidin binding, higher = more signal;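 also: signal reflects streptavidin binding to arrayed compounds as a control protein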
Chain of Streptavidin (Streptomyces avidinii) (P22629 whole entry, looked up): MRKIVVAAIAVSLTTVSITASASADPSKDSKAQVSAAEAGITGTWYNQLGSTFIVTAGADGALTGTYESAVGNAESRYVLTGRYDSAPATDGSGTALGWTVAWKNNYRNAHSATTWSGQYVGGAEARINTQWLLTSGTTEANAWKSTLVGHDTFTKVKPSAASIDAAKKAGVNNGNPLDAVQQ

[7] = small-molecule binders of probe aInhba, primary screen, biochemical, small-molecule microarray, 635/667 nm fluorescence (AID 1148); details: higher = more signal;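 also: score merges 667nm spot fluorescence with signal-to-noise for antibody binding to printed compounds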
Torsin-1A (Homo sapiens) [8] = molecular target: Torsin-1A (Homo sapiens) (UniProt O14656); experiment: torsin A binders from cell lysate, primary screen, small-molecule microarray, wild-type, 635/667 nm (AID 1149); details: COS7 hTOR1A-WT lysate, 635 nm fluorescence, higher = more signal
Chain of Torsin-1A (Homo sapiens) (O14656 whole entry, looked up): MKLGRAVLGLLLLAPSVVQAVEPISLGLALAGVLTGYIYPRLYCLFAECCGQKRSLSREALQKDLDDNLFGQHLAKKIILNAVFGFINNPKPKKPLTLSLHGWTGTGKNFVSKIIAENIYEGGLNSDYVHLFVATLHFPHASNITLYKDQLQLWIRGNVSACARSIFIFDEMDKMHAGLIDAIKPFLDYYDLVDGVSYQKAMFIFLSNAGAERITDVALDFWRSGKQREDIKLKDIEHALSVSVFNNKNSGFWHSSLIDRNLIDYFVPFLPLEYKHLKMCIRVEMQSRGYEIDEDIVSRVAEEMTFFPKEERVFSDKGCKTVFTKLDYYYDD

Torsin-1A (Homo sapiens) [9] = molecular target: Torsin-1A (Homo sapiens) (UniProt O14656); experiment: small-molecule binders of mutant TOR1A in lysate, primary screen, cell lysate, small-molecule microarray, COS7 lysate, 635/667 nm fluorescence (AID 1150); details: COS7 hTOR1A mutant lysate, 635 nm fluorescence, higher = more signal;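 also: score pools 667 nm emission and signal to noise measuring lysate protein binding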
[10] = tested on: Sonic hedgehog protein (Shh); experiment: small-molecule binders of Shh protein, primary screen, biochemical, small-molecule microarray, 635/667 nm fluorescence (AID 1151); details: small-molecule microarray binding, 635 nm fluorescence; higher = more signal;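 also: Shh protein binding to compounds spotted on small-molecule microarray slides; score combines spot fluorescence intensity with signal-to-noise across triplicate slides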
[11] = E. coli DRC41 culture turbidity changes, primary screen, E. coli filamentation inducer project, strain DRC41, OD650, 48 h (AID 1152);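 also: E. coli MC1000 strain DRC41 lacking acrAB efflux pump and sulA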; details: E. coli DRC41 (acrAB sulA), higher = more signal, called active from +8 up or from −8 down
[12] = small-molecule binders of probe aLefty1, primary screen, biochemical, small-molecule microarray, 635/667 nm fluorescence (AID 1153); details: higher = more signal;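 also: score merges spot fluorescence with signal-to-noise ratio from the scanned slide images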
[13] = PSAC antagonists in infected red cells, primary screen, cell-based, P. falciparum Indochina, OD700, 1 h (AID 1154); details: P. falciparum Indochina infected RBC osmotic lysis, higher = more signal, called active from +8 up or from −8 down
[14] = PSAC antagonists in infected red cells, primary screen, cell-based, P. falciparum Indochina, OD700, 2 h (AID 1155);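 also: lysis reports solute entry through the parasite surface anion channel PSAC; channel blockers reduce lysis of infected cells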; details: P. falciparum Indochina infected erythrocytes, osmotic lysis OD700; higher = more signal, called active from +8 up or from −8 down
[15] = osmotic lysis modulators in infected erythrocytes, primary screen, PSAC antagonist project, cell-based, P. falciparum Indochina, OD700, 3 h (AID 1156); details: higher = more signal, called active from +8 up or from −8 down
[16] = PSAC antagonists in infected red cells, primary screen, cell-based, P. falciparum Indochina, OD700, 18 h (AID 1157); details: P. falciparum Indochina infected erythrocytes, osmotic lysis OD700, 18 h; higher = more signal, called active from +8 up or from −8 down
[17] = modulators of S6 phosphorylation in cells, primary screen, cell-based, A549, cytoblot, luminescence, serum-stimulated (AID 1158); details: A549 phospho-S6 cytoblot, 5 h, higher = more signal;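 also: serum-stimulated A549 lung adenocarcinoma cells; signal is phosphorylated S6 detected by cytoblot immunostaining with HRP secondary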
[18] = molecular target: NADPH oxidase 2 (Homo sapiens) (UniProt P04839); experiment: NOX2-dependent H2O2 signal modulators, primary screen, NOX inhibitor project, cell-based, HEK293-NOX2, PMA-stimulated, Amplex Red fluorescence (AID 1159); details: 45 min, higher = more signal, called active from +8 up or from −8 down; also: test concentration not given here
Chain of NADPH oxidase 2 (Homo sapiens) (P04839 whole entry, looked up): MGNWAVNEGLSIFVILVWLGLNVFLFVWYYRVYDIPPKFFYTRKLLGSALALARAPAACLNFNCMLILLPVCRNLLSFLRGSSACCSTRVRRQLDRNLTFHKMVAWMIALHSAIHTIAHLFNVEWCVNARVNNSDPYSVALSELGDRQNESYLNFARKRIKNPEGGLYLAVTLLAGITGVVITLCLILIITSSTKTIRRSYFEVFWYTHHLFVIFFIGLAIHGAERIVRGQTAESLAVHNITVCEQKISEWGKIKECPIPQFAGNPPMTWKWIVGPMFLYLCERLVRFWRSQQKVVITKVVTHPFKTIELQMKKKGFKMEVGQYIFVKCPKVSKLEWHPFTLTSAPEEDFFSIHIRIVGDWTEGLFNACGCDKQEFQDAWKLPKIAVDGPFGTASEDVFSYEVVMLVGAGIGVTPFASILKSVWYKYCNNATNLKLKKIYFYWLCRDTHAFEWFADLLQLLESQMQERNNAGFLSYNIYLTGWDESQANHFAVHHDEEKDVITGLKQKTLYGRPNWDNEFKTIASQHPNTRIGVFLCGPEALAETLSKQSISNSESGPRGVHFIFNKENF

[19] = molecular target: NADPH oxidase 4 (Homo sapiens) (UniProt Q9NPH5); experiment: NOX4-dependent H2O2 signal modulators, primary screen, NOX inhibitor project, cell-based, HEK293-NOX4, tetracycline-induced, Amplex Red fluorescence (AID 1160); details: 45 min, higher = more signal, called active from +8 up or from −8 down
Chain of NADPH oxidase 4 (Homo sapiens) (Q9NPH5 whole entry, looked up): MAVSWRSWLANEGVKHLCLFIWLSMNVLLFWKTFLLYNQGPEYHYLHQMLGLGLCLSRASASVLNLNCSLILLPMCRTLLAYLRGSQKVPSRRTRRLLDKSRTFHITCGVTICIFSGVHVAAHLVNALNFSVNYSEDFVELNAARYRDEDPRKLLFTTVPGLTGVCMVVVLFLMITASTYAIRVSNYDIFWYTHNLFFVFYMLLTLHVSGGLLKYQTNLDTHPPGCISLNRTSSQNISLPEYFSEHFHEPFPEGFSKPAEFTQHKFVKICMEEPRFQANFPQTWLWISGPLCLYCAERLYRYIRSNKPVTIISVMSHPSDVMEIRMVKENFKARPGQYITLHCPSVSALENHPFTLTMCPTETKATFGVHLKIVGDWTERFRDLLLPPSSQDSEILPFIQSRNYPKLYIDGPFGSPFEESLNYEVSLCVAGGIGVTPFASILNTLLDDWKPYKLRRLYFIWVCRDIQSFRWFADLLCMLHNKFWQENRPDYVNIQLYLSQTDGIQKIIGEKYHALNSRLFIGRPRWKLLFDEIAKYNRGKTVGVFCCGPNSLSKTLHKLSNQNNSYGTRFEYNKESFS

[20] = molecular target: NADPH oxidase 5 (Homo sapiens) (UniProt Q96PH1); experiment: NOX5-dependent H2O2 signal modulators, primary screen, NOX inhibitor project, cell-based, HEK293-NOX5, Amplex Red fluorescence (AID 1161); details: HEK293-NOX5, ionomycin, 45 min, higher = more signal
Chain of NADPH oxidase 5 (Homo sapiens) (Q96PH1 whole entry, looked up): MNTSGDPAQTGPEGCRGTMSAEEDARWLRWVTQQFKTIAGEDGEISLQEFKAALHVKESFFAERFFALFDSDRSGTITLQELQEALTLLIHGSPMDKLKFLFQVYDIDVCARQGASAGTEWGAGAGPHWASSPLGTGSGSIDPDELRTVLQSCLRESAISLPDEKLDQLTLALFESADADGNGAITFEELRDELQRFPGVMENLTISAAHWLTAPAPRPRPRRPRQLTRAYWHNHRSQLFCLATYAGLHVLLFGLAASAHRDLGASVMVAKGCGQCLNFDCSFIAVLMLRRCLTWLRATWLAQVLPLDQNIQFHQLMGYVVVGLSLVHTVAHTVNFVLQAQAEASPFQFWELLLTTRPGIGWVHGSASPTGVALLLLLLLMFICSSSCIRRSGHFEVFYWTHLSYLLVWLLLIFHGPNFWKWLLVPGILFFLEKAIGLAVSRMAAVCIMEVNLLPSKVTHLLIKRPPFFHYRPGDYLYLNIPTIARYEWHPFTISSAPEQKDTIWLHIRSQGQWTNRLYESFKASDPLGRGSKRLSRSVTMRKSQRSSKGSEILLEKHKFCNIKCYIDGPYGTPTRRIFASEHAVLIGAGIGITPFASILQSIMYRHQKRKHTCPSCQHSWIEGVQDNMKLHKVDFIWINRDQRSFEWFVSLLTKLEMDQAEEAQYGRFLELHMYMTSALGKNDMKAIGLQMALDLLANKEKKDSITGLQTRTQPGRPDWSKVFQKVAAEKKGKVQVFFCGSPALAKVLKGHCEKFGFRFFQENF

Compound	composite z-score [1]	z-score [2]	z-score [3]	z-score [4]	z-score [5]	composite z-score [6]	composite z-score [7]	composite z-score (Torsin-1A (Homo sapiens) [8])	composite z-score (Torsin-1A (Homo sapiens) [9])	composite z-score [10]	z-score [11]	composite z-score [12]	z-score [13]	z-score [14]	z-score [15]	z-score [16]	z-score [17]	z-score [18]	z-score [19]	z-score [20]
COCCCNC(=O)[C@]1(Cc2ccccc2)N=C(c2ccc(OCCCO)cc2)O[C@@H]1c1ccccc1N=[N+]=[N-]	1.1	-5.91 (inactive)	-1.57 (inactive)	0.101 (inactive)	-0.844 (inactive)	0.607	-0.0136	1.04	1.04	-0.46	1.1 (inactive)	0.334	31.9 (active)	27.3 (active)	2.49 (inactive)	2.24 (inactive)	1.44	-5.51 (inactive)	-2.84 (inactive)	-2.21
C=CCC(OC(C)=O)[C@@H]1[C@@H](N(Cc2cccc3ccccc23)C(=O)Cc2ccc(F)cc2)c2cc(OCCCO)ccc2N1C(=O)Cc1ccc(OC)cc1 (stereo not given in full)	-0.0124	-0.627 (inactive)	-0.945 (inactive)	-0.579 (inactive)	-0.374 (inactive)	0.227	-0.102	-0.149	-0.137	0.309	1.44 (inactive)	0.0789	0.922 (inactive)	-0.262 (inactive)	-0.0628 (inactive)	-0.545 (inactive)	1.36	-0.973 (inactive)	0.113 (inactive)	0.743
CC(C)C[C@@H]1NC(=O)[C@@H]2C[C@H](C(=O)NCCCC[N+](C)(C)C)[C@H](c3cccc(OCCO)c3)N2C1=O	0.379	0.347 (inactive)	-0.595 (inactive)	-0.943 (inactive)	-0.231 (inactive)	0.154	-0.025	1.3	0.66	2.11	-0.44 (inactive)	0.115	3.73 (inactive)	1.16 (inactive)	-0.369 (inactive)	0.645 (inactive)	-0.102	-1.2 (inactive)	-0.152 (inactive)	-0.372
O=c1c2ccc(Br)cc2nc(-c2ccccc2)n1Cc1cccc(O)c1	0.153	-0.913 (inactive)	0.32 (inactive)	0.272 (inactive)	-1.17 (inactive)	0.669	0.229	1.45	1.88	0.332	0.421 (inactive)	0.748	15.7 (active)	3.45 (inactive)	0.386 (inactive)	1.73 (inactive)	-0.404	-1.84 (inactive)	-1.05 (inactive)	-1.99
CCOc1cc(C(O)C2C=CC3C(=O)NC(=O)C3N2Nc2ccccn2)ccc1O (stereo not given)	0.342	0.961 (inactive)	0.543 (inactive)	-0.333 (inactive)	0.153 (inactive)	0.171	-0.158	-0.0106	0.12	-0.476	-1.17 (inactive)	0.0253	-0.251 (inactive)	0.519 (inactive)	-0.195 (inactive)	0.828 (inactive)	-1.27	-1.35 (inactive)	-3.69 (inactive)	-1.57
CC(C)(C)OC(=O)CC[C@@]1(C(=O)N2CCCCC2)N=C(c2ccc(OCCCO)cc2)O[C@@H]1c1ccccc1N=[N+]=[N-]	0.258	-2.66 (inactive)	-0.197 (inactive)	0.227 (inactive)	-1.62 (inactive)	2.05	0.401	0.332	0.827	0.292	1.71 (inactive)	0.432	30.3 (active)	29.3 (active)	2.26 (inactive)	8.44 (active)	-0.0394	-2.98 (inactive)	1.03 (inactive)	-1.47
Cc1ccc(N2C(=O)c3ccccc3[C@](C)(C(=O)NC(C)C)[C@@H]2c2ccc(CO)cc2)nc1	-0.281	0.328 (inactive)	0.306 (inactive)	0.155 (inactive)	0.521 (inactive)	-1.78	-0.289	-3.17	0.758	-0.974	1.07 (inactive)	-0.275	0.641 (inactive)	0.414 (inactive)	0.18 (inactive)	0.232 (inactive)	0.274	0.358 (inactive)	-0.357 (inactive)	-0.363
O=C(O)[C@@]1(Cc2ccccc2)COC(c2ccc(OCCCO)cc2)=N1	0.0416	0.621 (inactive)	0.498 (inactive)	-0.277 (inactive)	0.0685 (inactive)	-0.345	-0.252	-0.162	1.52	-0.555	0.532 (inactive)	-0.0573	1.36 (inactive)	-0.166 (inactive)	0.619 (inactive)	0.295 (inactive)	-0.521	-0.0643 (inactive)	0.432 (inactive)	0.237

Source: PubChem BioAssay
